Experiment [1] addresses 3',5'-cyclic-AMP phosphodiesterase 4B (Homo sapiens) (UniProt Q07343). The experiment in a line: qHTS Assay for Inhibitors of PDE-IV (AID 607). Put shortly:
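HEK293 ACTOne cells with CNG channel (1000/well), endogenous PDE4; membrane potential dye, compounds up to 22.9 uM final. Fluorescence Ex 535/Em 590; RO 20-1724 (100 uM final) as reference.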
A general note: qHTS replaces the single test concentration by a dilution series.

Experiment [2] in a line: Cellular Toxicity (caspase-3) HepG2 (AID 654; active = well fitted curve in the direction sought with a large enough effect; an effect the other way counts as inactive or inconclusive;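 also: cells exposed to compound for 16 hours before reading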). Put shortly:
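Luminescent Caspase-Glo 3/7 readout after 16 hr compound exposure of human hepatocellular carcinoma HepG2 cells at 37 °C; qHTS concentration-response, normalized DMSO = 0%, 100 uM tamoxifen = 100%; AC50 by standard Hill equation.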

Experiment [3] is described as follows: Cellular Toxicity (caspase-3) Jurkat (AID 655; active = well fitted curve in the direction sought with a large enough effect; an effect the other way counts as inactive or inconclusive;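 also: cells exposed to compound for 16 h at 37 °C before reading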). In short, it runs like this:
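Luminescent caspase-3/7 readout (aminoluciferin substrate cleavage) in human T-cell leukemia Jurkat cells after 16 hr compound exposure. Concentration-response normalized to DMSO and 100 uM tamoxifen; AC50 by standard Hill equation.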

Experiment [4] can be described thus: Cellular Toxicity (caspase-3) BJ (AID 658; active = well fitted curve in the direction sought with a large enough effect; an effect the other way counts as inactive or inconclusive;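 also: cells exposed to compound for 16 hours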). In short, it runs like this:
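Plated BJ cells (1000/well) rested 5 hr, received compound for 16 hr at 37 °C, then Caspase-Glo 3/7 reagent for 1 hr at room temperature before luminescence reading.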

Experiment [5] can be described thus: Cellular Toxicity (caspase-3) MRC-5 (AID 659; active = well fitted curve in the direction sought with a large enough effect; an effect the other way counts as inactive or inconclusive). In short, it runs like this:
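Apoptosis readout in MRC-5 cells: luciferase light generated after caspase 3/7 cleaves a peptide-aminoluciferin substrate, measured post 16 hr compound incubation at 37 °C.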

Experiment [6] in a line: Cellular Toxicity (caspase-3) Mesangial (AID 660; active = well fitted curve in the direction sought with a large enough effect; an effect the other way counts as inactive or inconclusive;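 also: combined caspase 3 and 7 activity read by Caspase-Glo luminescence; cells exposed to compound for 16 h before the caspase read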). Particulars: Potency: caspase-3 activation. In short, it runs like this:
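Luminescent Caspase-Glo 3/7 readout (aminoluciferin substrate cleavage, 20 min RT) after 16 h compound exposure at 37 °C of normal human mesangial cells. Signal increase normalized between DMSO basal and 100 uM tamoxifen; Hill-equation AC50.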

A short description of experiment [7]: Cellular Toxicity (caspase-3) SK-N-SH (AID 661; active = well fitted curve in the direction sought with a large enough effect; an effect the other way counts as inactive or inconclusive;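 also: cells exposed to compound for 16 hours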). In short, it runs like this:
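Luminescent Caspase-Glo 3/7 read-out after 16 hr compound exposure of SK-N-SH neuroblastoma cells at 37 °C. Signal increase normalized to DMSO (basal) and 10 uM staurosporine (100%); AC50 from Hill equation fits of qHTS concentration-response data.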

Experiment [8] is described as follows: Cellular Toxicity (caspase-3) H-4-II-E (AID 663; active = well fitted curve in the direction sought with a large enough effect; an effect the other way counts as inactive or inconclusive;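 also: cells exposed to compound for 16 hr before readout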). Particulars: H-4-II-E rat hepatoma, scaled: DMSO 0%, 100 µM tamoxifen 100%; at 92.2 µM (top of the series). In short, it runs like this: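 Caspase 3/7 activation measured in H-4-II-E cells in complete culture medium after 16 hr treatment at 37 °C, using luciferase-coupled substrate readout; AC50 values come from Hill-equation fits of normalized concentration-response data.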

A short description of experiment [9]: Cellular Toxicity (caspase-3) Hek293 (AID 664; active = well fitted curve in the direction sought with a large enough effect; an effect the other way counts as inactive or inconclusive;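 also: cells exposed to compound for 16 h at 37 °C before readout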). Particulars: HEK293 caspase-3 activation, DMSO = 0%, 100 µM tamoxifen = 100%; at 92.2 µM (top of the series). Put shortly:
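Luminescent Caspase-Glo 3/7 readout (aminoluciferin release) in HEK293 cells after 16 h compound treatment, 37 °C. Normalization: DMSO = basal, 100 uM tamoxifen = 100% stimulation. Concentration-response fitted with standard Hill equation for AC50.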

The results in this text go back to PubChem BioAssay (NCATS).

Unmarked numbers belong to inactive results. Results filed as inconclusive are left out. Where a call stands in place of a potency, no number is given. Activity calls are given as the source filed them. Unless noted, calls follow the shape of the dose curve; as a rule, active = well fitted activation curve with a large enough effect in the main read-out, with a control signal flat (not every such curve was filed as active); inconclusive = small, poorly fitted or top-dose-only effect, or effect the other way, or a change in a side signal; inactive = flat fitted curve, though single readings scatter.

3',5'-cyclic-AMP phosphodiesterase 4B (Homo sapiens), sequence (Q07343 whole entry, looked up): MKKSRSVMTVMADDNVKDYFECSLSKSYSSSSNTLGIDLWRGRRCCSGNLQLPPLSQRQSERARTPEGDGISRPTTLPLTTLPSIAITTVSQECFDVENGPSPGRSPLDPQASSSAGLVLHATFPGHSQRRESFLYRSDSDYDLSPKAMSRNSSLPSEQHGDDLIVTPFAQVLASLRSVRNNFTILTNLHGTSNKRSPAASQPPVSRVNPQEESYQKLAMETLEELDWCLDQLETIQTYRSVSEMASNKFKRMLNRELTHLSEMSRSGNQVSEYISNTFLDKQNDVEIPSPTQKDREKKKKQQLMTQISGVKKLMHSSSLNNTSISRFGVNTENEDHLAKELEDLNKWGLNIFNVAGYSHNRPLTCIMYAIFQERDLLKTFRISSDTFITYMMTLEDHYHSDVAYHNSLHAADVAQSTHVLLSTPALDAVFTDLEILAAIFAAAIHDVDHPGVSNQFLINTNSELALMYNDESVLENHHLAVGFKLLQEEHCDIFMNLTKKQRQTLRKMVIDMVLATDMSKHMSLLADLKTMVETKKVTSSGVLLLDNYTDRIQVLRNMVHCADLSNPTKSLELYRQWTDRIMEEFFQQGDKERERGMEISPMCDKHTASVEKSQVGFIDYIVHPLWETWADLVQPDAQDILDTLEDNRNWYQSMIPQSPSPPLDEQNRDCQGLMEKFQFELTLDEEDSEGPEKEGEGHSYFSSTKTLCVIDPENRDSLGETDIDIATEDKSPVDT

For `CC(C)(C=O)Cc1cc(C(C)(C)C)c(O)c(C(C)(C)C)c1`, the outcome in [1] was inactive.

As to `O=Nc1ccc2oc(=O)ccc2c1`, the molecule was classed as inactive in [1]. The same measure, in the same setting: in the case of `N[C@H](CCCP(=O)(O)O)C(=O)O` it was “inactive”. `NC(N)=NC(=O)c1nc(Cl)c(N2CCCCCC2)nc1N`: the result in [1] was inactive. Still for that read-out and setting: for `CC1(C)CCC=[N+]1[O-]` the value was “inactive”; for `NCCCCCCCCCCN`, “inactive”; for `CCCCN1CCC(n2c(=O)[nH]c3ccccc32)CC1`, “inactive”.

As for `NC[C@@H]1O[C@H](C23CC4CC(CC(C4)C2)C3)Cc2c1ccc(O)c2O`, in [1], the molecule was called inactive. On the same count and under the same terms, in the case of `COc1ccccc1CNCCCCCCNCCCCCCCCNCCCCCCNCc1ccccc1OC` it was “inactive”. The same measure, in the same setting: in the case of `Cc1cc(NC(=O)Nc2ccc3c(ccn3C)c2)sn1` it was “inactive”; in that of `C[N+](C)(CCCCCC[N+](C)(C)CCCN1C(=O)c2cccc3cccc(c23)C1=O)CCCN1C(=O)c2cccc3cccc(c23)C1=O`, “inactive”; in that of `Cn1c(=O)c2[nH]c(-c3ccccc3)nc2n(C)c1=O`, “inactive”.

Take `N#C/C(=C\c1c[nH]c2ccccc12)C(=O)c1ccc(O)c(O)c1`: the outcome in [1] was inactive.

With `CC(C)NCC(O)COc1cccc2ccccc12` (stereo not drawn), the Potency result in [2], in experiment [3], in [6] and in experiment [7] was “inactive” in each case. In addition, the outcome in experiment [4] and in experiment [5] was inactive. For the same molecule, the figures for the caspase-3 activation in experiment [8] and in experiment [9] were 12.6% and 0.268%, respectively.

With `CN1CCc2cc(NC(=O)Nc3cccnc3)ccc21`, the outcome in experiment [1] was inactive. Same read-out and setting: for `NCCCS(=O)(=O)O` the value was “inactive”. On the same count and under the same terms, in the case of `Fc1ccc(C(OCCCc2cnc[nH]2)c2ccc(F)cc2)cc1` it was “inactive”; in that of `COc1ccccc1N1CCN(CCN(C(=O)c2ccc(I)cc2)c2ccccn2)CC1`, “inactive”. As to `NC(=O)C(=O)O`, the molecule was called inactive in experiment [1]. Still for that read-out and setting: for `NCCSSCCN` the value was “inactive”. As to `O=C(O)c1cc(=O)c2ccccc2[nH]1`, in [1], the outcome was inactive. The same measure, in the same setting: in the case of `O=c1[nH]c2cc(Cl)c(Cl)cc2[nH]c1=O` it was “inactive”; in that of `CC(=O)SCC[N+](C)(C)C`, “inactive”. The same measure, in the same setting: for `CN=c1nc(-c2ccccc2)n(-c2ccccc2)s1` the value was “inactive”.

As to `COc1cccc(C(=O)NCCN2CCN(c3ccc(Cl)cc3)CC2)c1`, the call in experiment [1] was inactive.

Turning to `Cn1cc(C2=C(c3ccc(Cl)cc3Cl)C(=O)NC2=O)c2ccccc21`, the molecule was called inactive in experiment [1]. Take `O=c1cc(-c2ccccc2)oc2ccccc12`: the Potency result in experiment [2], in [3], in [6] and in [7] was “inactive” each time. Moreover, the molecule was classed as inactive in [4] and in experiment [5]. The caspase-3 activation is -0.716% in experiment [8] and -5.01% in [9]. Take `CCCSc1ccc2nc(NC(=O)OC)[nH]c2c1`: the outcome in experiment [1] was inactive. As to `O=C(O)c1cc([N+](=O)[O-])ccc1NCCCc1ccccc1`, in experiment [1], the outcome was inactive. The same measure, in the same setting: in the case of `O=C(O)CC[C@@H](C(=O)O)N1C(=O)c2ccccc2C1=O` it was “inactive”; in that of `Clc1ccccc1-c1nc(-c2ccncc2)no1`, “inactive”; in that of `Nc1cc(-c2ccncc2)c[nH]c1=O`, “inactive”. Still for that read-out and setting: in the case of `NCCNC(=O)c1ncsc1-c1cccc(F)c1` it was “inactive”. The same measure, in the same setting: for `CN(C)c1nc(N)c(C(=O)N=C(N)N)nc1Cl` the value was “inactive”; for `CC(C)NC[C@H](O)COc1cccc2[nH]ccc12`, “inactive”; for `NO`, “inactive”. Take `O=C(O)c1cc(O)c(O)c(O)c1`: the Potency entry in experiment [2], in experiment [3], in experiment [6] and in experiment [7] was “inactive” each time. Further, the outcome in [4] and in experiment [5] was inactive. The caspase-3 activation in [8] was -0.904%; in experiment [9] it was -9.64%.
